Screens deposited in PubChem BioAssay by The Scripps Research Institute Molecular Screening Center.
TTR transcr act: activators of transthyretin transcription; SH-SY5Y TTR promoter Gaussia luciferase, luminescence; 100% = recombinant luciferase protein wells; activation, % at 16.7 µM; actives 1.3% (n = 92,000);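 active = activation above the mean of all tested compounds plus 3 SD, cut at about 9.5% in these data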;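 note: cells exposed to compounds for one day before reading; 0% = median of all test compound wells on the plate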
HuH7 TTR inh: HuH7 TTR transcription inhibition, counter-screen; inhibition, % at 16.7 µM; shares compounds with TTR transcr act; actives 4% (n = 1,100); AID 1117279; HuH7 TTR promoter-Gaussia luciferase reporter, luminescence;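 active = average inhibition above the solvent-only control wells' mean plus 3 SD, cut at about 15% in these data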;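 note: 0% = cells with DMSO only and 100% = cells with inhibitor control FD; inhibitors lower well luminescence so higher value means more inhibition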
TTR up confirm: human TTR transcription activation, confirmation | SHSY5Y TTR promoter Gaussia luciferase, luminescence; 100% = purified Lucia enzyme wells, no cells | AID 1117280 | 1,100 tested, under 10 active | activation, % at 16.7 µM | shares compounds with TTR transcr act;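 active = mean activation above a set limit taken from the earlier primary screen, cut at about 11% in these data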;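 note: 0% = DMSO-treated cells and 100% = recombinant Lucia luciferase without cells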
Active calls of the source: *; ! = not active in a repeat. Only a selection was taken, and hits are over-represented in it overall.

For CCN1C(=O)c2cccc3c(NC(=O)c4ccc(S(=O)(=O)N(C)C)cc4)ccc1c23 the results were TTR transcr act 9.9*, HuH7 TTR inh -12 and TTR up confirm 2.
For Fc1ccc(-c2csc(/C=C/c3ccc4c(c3)OCO4)n2)cc1 the results were TTR transcr act 0.
For O=C(c1ccccc1Cl)N1N=C(c2cccs2)CC1c1cccc(O)c1 (centres undefined) the results were TTR transcr act -3.
C[C@H](CO)N1C[C@H](C)[C@H](CN(C)Cc2ccc(Oc3ccccc3)cc2)Oc2ccc(NC(=O)Nc3cccc4ccccc34)cc2CC1=O was read as TTR transcr act -5.
Screening C=CC[C@@H](CC(=O)OC(C)(C)C)C(=O)OC[C@@H]1CCCN1C(=O)[C@H](CC=C)CC(=O)NCCO returned TTR transcr act 0.
O=C1CCN(Cc2ccccc2)C=C1c1ccc2ccccc2c1 was read as TTR transcr act 10*, HuH7 TTR inh -15 and TTR up confirm -1.
Screening COc1ccc(CNC(=S)N/N=C/c2ccncc2)cc1 returned TTR transcr act 0.
For COc1ccc(NC(=O)CCCC(=O)O)cc1Cl the results were TTR transcr act 0.
Screening COC(=O)c1cnn(-c2ccc(F)cc2F)c1/C=N/NC(=S)Nc1ccccc1 returned TTR transcr act -1.
`O=C(OCC#CCSc1nnc(-c2cccc3ccccc23)o1)C1CCC1` gave TTR transcr act 3.
COC(=O)[C@]12C[C@H](CC(=O)N3CCSCC3)C(=O)N(Cc3ccc4c(c3)OCO4)C1=C[C@H](C(C)C)O[C@@H]2C1CC1 was read as TTR transcr act 1.
`CCOc1ccc(-n2c(=O)c3c4c(sc3n(CC(=O)NCC3CCCO3)c2=O)CCC4)cc1` (centres undefined) gave TTR transcr act 0.
Screening Cc1ccc([N+](=O)[O-])cc1N=C(c1ccc([N+](=O)[O-])cc1)N1CCOCC1 returned TTR transcr act 1.
`CCOC(=O)[C@@]12CCCC=C1N(CCc1ccc(Cl)cc1)C(=O)[C@H]2CC(=O)NCc1cccc2ccccc12` gave TTR transcr act -1.
CCc1nc2ccc(C(=O)NCCCn3ccnc3)cn2c1N(C)Cc1ccc(OC)cc1 was read as TTR transcr act 1.
Screening COC(=O)c1cc(OC)c(OC)cc1NC(=S)Nc1cc(Cl)ccc1OC returned TTR transcr act 9.
For COc1ccc(F)cc1-c1cc(C(C)=O)c2n(c1=O)CCC2 the results were TTR transcr act 1.
CC(C)=CCN1CCN(Cc2ccc3nsnc3c2)CC1CCO (centres undefined) was read as TTR transcr act 1.
`COc1ccc(S(=O)(=O)N2CCCCCC2)cc1NC(=O)CCNC(=O)c1ccccc1Cl` gave TTR transcr act 0.
`COc1cccc(C2CC(c3cccs3)=NN2C(=S)Nc2ccccc2)c1OC` (centres undefined) gave TTR transcr act 2.
For CC(=O)Nc1ccc(NC(=O)Cn2ccc([N+](=O)[O-])n2)cc1 the results were TTR transcr act 1.
Screening COc1ccc(CNC(=O)CN2C(=O)COc3ccc(S(=O)(=O)N4CCCC4)cc32)cc1 returned TTR transcr act 0.
Screening CC1CCCCN1c1nnc(NC(=O)Cn2c(=O)oc3ccccc32)s1 (centres undefined) returned TTR transcr act 19*, HuH7 TTR inh -16 and TTR up confirm -1.
O=C(OCC(=O)N1CCN(c2ccccc2)CC1)c1ccc(O)cc1O was read as TTR transcr act 15*, HuH7 TTR inh -25 and TTR up confirm 0.
O=C(NNC(=O)c1ccc(Cl)cc1Cl)c1csc(-c2cccnc2)n1 was read as TTR transcr act -3.
For CC(=O)NC(Cc1ccc(F)cc1)C(=O)NC1CCN(C(=O)Nc2ccccc2C)CC1 (centres undefined) the results were TTR transcr act -1.
Cc1ccc(NC(=O)c2ncn(CC(=O)NCc3nc4ccccc4[nH]3)n2)cc1C was read as TTR transcr act 1.
Screening CC1CN(CC(=O)c2c(N)n(Cc3ccccc3)c(=O)n(C)c2=O)CC(C)O1 (centres undefined) returned TTR transcr act -2.
`Cc1ccc(S(=O)(=O)NCC2CN(S(=O)(=O)c3ccc(C)cc3)c3ccccc3C(=O)N2c2ccc(F)cc2)cc1` (centres undefined) gave TTR transcr act 0.
`CCCCCCCCN1C(=O)[C@@H](CC(=O)NCc2ccc(C)o2)C[C@@]2(C(=O)OC)C1=C[C@H](C(C)C)O[C@@H]2C1CC1` gave TTR transcr act -1.
For COc1ccccc1OCc1csc(N)n1 the results were TTR transcr act 24*, HuH7 TTR inh -14 and TTR up confirm 0.
For CCCOC(=O)c1ccc(OCC(O)Cn2c(C)nc3ccccc32)cc1 (centres undefined) the results were TTR transcr act -5.
Screening O=C(Nc1ccc2c(c1)OCO2)C1CC(=O)N(CCc2ccccc2)C1 (centres undefined) returned TTR transcr act -2.
Cc1ccc(CCNC(=O)C2CCC(CNc3c(N4CCCC4)c(=O)c3=O)CC2)cc1 (centres undefined) was read as TTR transcr act 0.
`CCOc1ccccc1NC(=O)c1cc(Cl)ccc1NC(=O)c1ccco1` gave TTR transcr act 12*, HuH7 TTR inh -11 and TTR up confirm 0.
CCN(CC)S(=O)(=O)c1ccc2c(c1)nc(SC(C)C(=O)NCC1CCCO1)n2CC (centres undefined) was read as TTR transcr act 2.
Screening COc1ccc(CNc2ncnc3cc(OC)c(OC)cc23)cc1 returned TTR transcr act 10*, HuH7 TTR inh -18 and TTR up confirm 1.
O=C(C1CC1)N1CCN=C1SCc1ccccc1 was read as TTR transcr act -2.
Screening N/C(=N\OC(=O)c1cccnc1)c1ccc(Cl)cc1Cl returned TTR transcr act 0.
COc1ccc(CN2C(=O)CCCC2(C)c2nc3ccccc3[nH]2)cc1 (centres undefined) was read as TTR transcr act 1.
`C/C(=N/NC(=O)CN1CCN(Cc2ccccc2Cl)CC1)c1cccnc1` gave TTR transcr act 5.
For CCn1c(=O)cc(OCC(=O)NCCc2ccc(OC)c(OC)c2)c2ccccc21 the results were TTR transcr act 1.
Screening O=S1(=O)CCOC[C@H](c2ccccc2)N1Cc1cccc(F)c1 returned TTR transcr act 13*, HuH7 TTR inh 0 and TTR up confirm 0.
`CCOc1ccc2nc(NC(=O)CN3C(=O)NC4(CCCC4)C3=O)sc2c1` gave TTR transcr act 1.
`O=C1CN(C(=O)NCC(=O)N[C@@H](C(=O)O)c2ccccc2)c2ccccc2N1` gave TTR transcr act 1.
`CNC(=S)N(Cc1ccco1)Cc1cc2cc3c(cc2[nH]c1=O)OCCO3` gave TTR transcr act -2.
Screening O=C(Cc1cc(=O)[nH][nH]1)N/N=C/c1cccc(Cl)c1Cl returned TTR transcr act 23*!, HuH7 TTR inh -13 and TTR up confirm 0.
`O=S(=O)(c1ccc(Cl)nc1)N1CCN(Cc2ccc3c(c2)OCO3)CC1` gave TTR transcr act -1.
O=S(=O)(c1cc(Cl)ccc1Cl)N1CCC2(CC1)OCCO2 was read as TTR transcr act 12*, HuH7 TTR inh -6 and TTR up confirm -1.
For CN1C(=O)CSc2ccc(NC(=O)NCc3ccc(F)cc3)cc21 the results were TTR transcr act -1.
Cc1ccccc1CN1CCCCC(NC(=O)c2cccc([N+](=O)[O-])c2)C1=O (centres undefined) was read as TTR transcr act -2.
